Screens deposited in PubChem by several laboratories.
Mtb bLac sens – beta-lactam sensitization of Mtb H37Rv. M. tuberculosis H37Rv growth with meropenem, percent inhibition. inhibition, % at 25 µM. 0.27% of 330,000 active. AID 434955;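 also: growth measured after seven days incubation then overnight dye step; 0% = bacteria only wells and 100% = bacteria with antibiotic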
FBA Mtb inh – inhibits M. tuberculosis FBA enzyme | purified M. tuberculosis FBA, fluorescence read-out | 2.3% of 360,000 active | inhibition, % at 1 µM | P9WQA3 | AID 588726; in the data active = inhibition above about 27%;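 also: 0% = vehicle and 100% = reference inhibitor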
Target sequence (P9WQA3 whole entry, looked up): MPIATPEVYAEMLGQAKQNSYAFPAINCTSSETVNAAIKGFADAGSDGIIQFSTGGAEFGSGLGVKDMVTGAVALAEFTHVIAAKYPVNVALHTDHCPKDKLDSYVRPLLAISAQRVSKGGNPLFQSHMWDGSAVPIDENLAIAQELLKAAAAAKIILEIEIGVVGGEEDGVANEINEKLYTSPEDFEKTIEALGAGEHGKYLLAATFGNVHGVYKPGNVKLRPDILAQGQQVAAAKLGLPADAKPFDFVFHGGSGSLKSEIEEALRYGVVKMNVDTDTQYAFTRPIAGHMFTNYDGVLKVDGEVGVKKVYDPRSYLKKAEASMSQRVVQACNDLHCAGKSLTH
DUSP3 inh – inhibitors of human VHR1 phosphatase (DUSP3); 0.52% of 290,000 active; P51452; recombinant VHR phosphatase, pNPP absorbance; inhibition, % at 13.3 µM; in the data active = inhibition above about 50%
Target sequence (P51452 whole entry, looked up): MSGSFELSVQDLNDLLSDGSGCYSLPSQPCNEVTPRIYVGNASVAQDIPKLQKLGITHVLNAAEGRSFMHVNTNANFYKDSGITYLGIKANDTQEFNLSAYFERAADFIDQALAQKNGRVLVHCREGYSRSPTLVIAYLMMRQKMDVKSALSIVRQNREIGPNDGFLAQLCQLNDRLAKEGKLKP
GDH-TPI counter-1 – GDH-TPI coupled enzyme inhibition counter-screen | GDH-TPI coupled enzyme counterscreen, NADH absorbance | inhibition, % at 4.8 µM | 1.2% of 360,000 active | AID 588335; in the data active = inhibition above about 30%;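 also: 0% = DMSO wells and 100% = wells lacking the enzyme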
Mtb hypoxia inh – reduces hypoxia-regulated biosensor signal in M. tuberculosis | fluorescence inhibition, % (no concentration beside the values) | 0.1% of 300,000 active | M. tuberculosis hypoxia-regulated fluorescent reporter, fluorescence; in the data active = fluorescence inhibition mostly above about 23%, no sharp cut-off; inactive = mostly below about 17%
Mtb FBA inh conf – confirmation of M. tuberculosis fructose-bisphosphate aldolase inhibitors; shares compounds with FBA Mtb inh; purified M. tuberculosis FBA, fluorescence read-out; inhibition, % at 1 µM; 78% of 5,600 active; AID 651616; in the data active = inhibition above about 27%;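 also: 0% = vehicle wells and 100% = reference inhibitor wells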
GDH-TPI counter-2 – inhibits GDH-TPI coupling enzymes, flagging Mtb FBA hits | shares compounds with FBA Mtb inh | GDH-TPI coupled enzyme counterscreen, fluorescence | inhibition, % at 1 µM | 81% of 5,600 active; in the data active = inhibition above about 10%
GDH-TPI dose – counter-screen for M. tuberculosis FBA inhibitors: GDH-TPI dose response | IC50, µM | GDH-TPI coupled enzyme assay, fluorescence, artifact counterscreen | shares compounds with FBA Mtb inh | 79% of 170 active
Numbers without * were called inactive; u = inconclusive; x = no result given; + = active, no number. Compounds with a hit are over-represented: about 3.6% of the library has one in this group of screens. Unless noted, no rule for the calls is given here.

SMILES | Mtb bLac sens | FBA Mtb inh | DUSP3 inh | GDH-TPI counter-1 | Mtb hypoxia inh | Mtb FBA inh conf | GDH-TPI counter-2 | others
S=C(NCc1ccco1)NN=Cc1ccccc1Cl | x | x | x | x | 5.0 | x | x
C=CCc1cccc(C=Nn2c(C)nnc2C)c1O | x | x | x | x | 3.6 | x | x
CC(=NNC(=O)c1c(Cl)c(C)nn1C)c1cccc(NC(=O)c2cccc(F)c2)c1 | x | x | x | x | 8.8 | x | x
CCn1c2ccccc2c2cc(NC(=O)CNCc3ccccc3OC)ccc21 | 80.5 | -0.2 | -14.9 | 15.5 | -0.7 | x | x
Nc1c(C(=O)NCc2ccco2)c2nc3ccccc3nc2n1Cc1ccc(F)cc1 | -3.4 | 58.5* | 16.2 | 23.9 | x | 37.8* | 36.9*
CCN(CC)CCN(Cc1cc2cc3c(cc2[nH]c1=O)OCO3)C(=S)NCc1ccco1 | -4.5 | 35.4* | 7.5 | 8.6 | 4.2 | 5.8 | -0.7
COCCCNC(=O)/C(C#N)=C/c1c(N2CCN(C)CC2)nc2c(C)cccn2c1=O | -3.5 | 91.9* | x | 1.3 | 15.3 | 55.6* | 43.7*
CC(C)CC1NC(=O)C(Cc2ccc(O)cc2)NC(=O)c2cc([N+](=O)[O-])cc(I)c2NCCCC(C(N)=O)NC1=O (stereo not given) | x | x | x | x | 12.3 | x | x
CCOC(=O)[C@]12Cc3ccsc3C1N(Cc1ccccc1)C(=O)c1ccccc12 (stereo not given in full) | x | x | x | x | 5.7 | x | x
O=C(NN=Cc1cc(Br)c(O)c(Br)c1)C1CC1 | x | x | x | x | 7.3 | x | x
Cc1cc(=O)oc2cc(NC(=O)c3ccccc3OC(F)F)ccc12 | -1.0 | 53.5* | 7.4 | 17.1 | 9.7 | 69.6* | 48.6*
Nc1nccnc1C(=O)OCC(=O)NCCc1ccc(Cl)cc1 | -4.5 | 102.5* | x | 1.8 | 6.7 | -5.0 | -5.2
Cc1cc(OCC(=O)NCCCN2CCOCC2)c2c(C)cc(=O)oc2c1 | 4.8 | 61.1* | -3.0 | 4.8 | 11.5 | 137.7* | 141.8*
COc1cc(C#Cc2c(C=O)n(C)c3ccccc23)cc(OC)c1 | 3.1 | 6.4 | x | 15.1 | x | x | x
COc1ccc(CCN2C(=O)CSC2=NNC(=O)c2ccccc2F)cc1OC | x | x | x | x | -3.4 | x | x
CCC1Cc2c(nc(N)c3c(N)nc(N4CCCCC4)c(C#N)c23)O1 (stereo not given) | 11.2 | 42.3* | 2.0 | 4.3 | 8.1 | 121.2* | 110.1*
O=C(CCNC(=O)c1ccc(Br)cc1)NCc1ccco1 | 3.8 | -1.5 | x | 1.8 | 1.4 | x | x
O=C(CNC(=O)c1cccc(Br)c1)N/N=C/c1ccc2c(c1)OCO2 | 1.6 | 32.8* | 11.8 | 10.6 | x | 141.1* | 105.7*
O=C(O)c1ccc(COc2ccc3c4c(c(=O)oc3c2)CCC4)o1 | -6.2 | 34.1* | 22.1 | 21.9 | 2.6 | 95.4* | 63.8*
CCOC(=O)c1c(-c2ccc(C)cc2)cn2ccccc12 | 12.8 | 88.8* | 5.4 | 11.9 | x | 106.2* | 79.5*
CC(=O)Nc1ccccc1NS(=O)(=O)c1cccc([N+](=O)[O-])c1 | 0.2 | 99.1* | -5.3 | 4.8 | 6.7 | + | 175.2*
CCc1cc(=O)oc2cc(C)cc(OC(C)C(=O)NCCCn3ccnc3)c12 (stereo not given) | 2.9 | 53.7* | 16.0 | -8.7 | 11.8 | 5.2 | -6.5
C=C(C)COc1cc2oc(=O)c(CC(=O)N3C[C@H]4C[C@@H](C3)c3cccc(=O)n3C4)c(C)c2cc1Cl | -4.0 | 67.5* | 20.5 | 22.6 | x | 1.6 | -3.0
Cc1csc(NC(=O)c2cc3c(s2)-c2ccccc2OC3)n1 | 1.5 | 39.3* | -18.5 | 18.8 | 0.6 | 123.3* | 102.0*
Cc1cc(COC(=O)C2N3C(=O)C(NC(=O)COc4ccccc4)C3SC2(C)C)on1 (stereo not given) | x | x | x | x | 5.7 | x | x
SMILES | Mtb bLac sens | FBA Mtb inh | DUSP3 inh | GDH-TPI counter-1 | Mtb hypoxia inh | Mtb FBA inh conf | GDH-TPI counter-2 | others
CCCOc1ccccc1NC(=Nc1nc(C)cc(C)n1)NC(=O)Nc1ccc(Cl)cc1 | x | x | x | x | 2.9 | x | x
Cc1cc(NN=Cc2cccc([N+](=O)[O-])c2)nc(-n2nc(C)cc2C)n1 | x | x | x | x | 4.8 | x | x
C=C(COC(=O)CCC(=O)O)CC1CC(O)[C@]2(C)OC3CC4OC5C[C@]6(C)O[C@]7(C)CCC8OC9C[C@]%10(C)OC%11C(C)=CC(=O)OC%11CC%10OC9CC(C)C8OC7CC6O[C@]5(C)CC=CC4OC3CC2O1 (stereo not given in full) | x | x | x | x | -1.2 | x | x
CC(C)Oc1ccc(C(=O)O)cc1 | -2.0 | 0.5 | 31.5 | -3.2 | x | x | x
Cc1ccc2oc(-c3cccc(NC(=O)C4CCCO4)c3)nc2c1 (stereo not given) | 17.2 | 50.9* | -4.4 | 9.4 | 1.1 | 119.9* | 97.9*
CCOc1cc(C=NNc2nc(Nc3ccccc3)nc(N3CCOCC3)n2)ccc1OC(=O)c1ccco1 | x | x | x | x | 1.7 | x | x
COc1cc2c(cc1OC)CN(CC(=O)Nc1ccccc1C#N)CC2 | -2.9 | 64.7* | 14.6 | 0.8 | x | 155.8* | 175.6*
CN(C)c1ccc(/C=C/C=NNc2nc(N3CCOCC3)nc(N3CCOCC3)n2)cc1 | x | x | x | x | -2.1 | x | x
COc1ccc(C2OC34CCCCC3C(C#N)(C#N)C2(C#N)C(=N)O4)cc1 (stereo not given) | 1.9 | 38.9* | 14.0 | -11.0 | x | 80.3* | 66.6*
Cc1ccc(CN2CCN(N=Cc3cccnc3)CC2)c(C)c1 | x | x | x | x | 3.1 | x | x
CCCn1nnnc1NCc1c(F)cccc1Cl | 2.8 | 68.3* | 7.3 | -2.3 | -0.5 | -6.6 | -6.5
C#CCOCCOCCOCCNc1nc(N2CCN(C(=O)C(CCC(=O)O)n3cc(C(N)C(C)CC)nn3)CC2)nc(N2CCN(C(=O)C(C(C)CC)n3cc(C(N)CC(C)C)nn3)CC2)n1 (stereo not given) | x | x | x | x | 8.4 | x | x
COc1cccc2c1cc1c(=O)n(CC(=O)NCCCN3CCN(C)CC3)nc(C)n12 | -0.8 | 101.6* | 38.3 | 13.7 | 0.7 | 92.6* | 87.9*
O=C(O)COc1ccccc1C=NNC(=O)CSc1nc2ccccc2n1Cc1ccccc1 | x | x | x | x | 3.8 | x | x
O=C(CSc1nnc(-c2ccccn2)n1Cc1ccccc1)N1CCCC1 | -2.6 | 84.0* | 20.3 | -1.9 | 10.1 | 101.3* | 68.4*
COCCNC(=O)[C@H]1N2C(=O)c3c(ccc(OC)c3OC)C2SC1(C)C (stereo not given in full) | -6.8 | 3.4 | 8.8 | -4.3 | 4.5 | x | x
Cc1cc(OCC(=O)NCC(O)c2ccccc2)c2c(C)cc(=O)oc2c1 (stereo not given) | 6.4 | 77.4* | 29.0 | 1.9 | -14.0 | 17.4 | -2.7
CCOC(=O)N1CCC(NC(=O)c2ccc3c(c2)N=C(C)c2ccccc2S3)CC1 | -0.8 | 1.9 | 12.8 | 5.6 | -9.2 | x | x
N=c1c(S(=O)(=O)c2ccc(F)cc2)cc2c(=O)n3ccccc3nc2n1CC1CCCO1 (stereo not given) | -2.6 | 83.6* | 20.2 | 6.6 | 1.6 | 96.9* | 79.4*
Cc1ccc(N/N=C(\C#N)C(N)=S)c(C)c1 | -0.9 | 2.2 | 0.1 | 10.9 | x | x | x
